High-throughput results (PubChem)
C8 TRAIL sens = caspase-8 TRAIL sensitization; AID 624354; NB7+C8 cells + TRAIL, ATPlite viability luminescence; inhibition (viability loss, TRAIL sensitization), % at 10 µM; actives 1% (n = 360,000);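 active = compounds causing at least 50% loss of cell viability in the single-dose screen, relative to plate controls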
CF NFkB block = inhibitors of cystic fibrosis induced NF-kB; KKLEB NF-kB-GFP reporter, PAF-induced, GFP fluorescence overnight; actives 0.86% (n = 360,000); inhibition, % at 5 µM; AID 588850;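 active = at least 50% inhibition at 5 µM, scaled per plate between neutral and stimulator controls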;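 note: PAF is a Pseudomonas aeruginosa culture filtrate used as stimulus; plate controls were PAF-stimulated DMSO wells for no effect and unstimulated DMSO wells for full effect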
PPC-1+TRAIL kill = kills PPC-1 cancer cells in the presence of TRAIL; PPC-1 cells + TRAIL, ATPLite viability luminescence; cell killing (% activity), % at 4 µM or 5 µM; actives 0.41% (n = 220,000); AID 1443;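 active = cell killing above 50% in the first pass at 4 µM, then a duplicate retest at 5 µM averaging 50% or more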;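 note: plate controls were cells with TRAIL plus DMSO for no effect and medium-only wells lacking cells for full effect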
HIF-2a block = blocks HIF-2a reporter activity; actives 0.72% (n = 360,000); 786-0 RCC cells HIF-2a reporter, luciferase luminescence, overnight; inhibition, % at 18.8 µM;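 active = inhibition of the luminescence signal of 40% or more relative to plate controls, in a single-dose primary screen at 18.75 µM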
Peg3 prom inh = Peg3 promoter activity inhibition; actives 1.7% (n = 360,000); AID 588405; inhibition, % at 20 µM; HeLa PEG-Prom luciferase reporter, luminescence, overnight;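 active = inhibition of at least 50% at 20 µM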
KKLEB tox = reduces viability of KKLEB cystic fibrosis airway cells; activity change (cytotoxicity), % at 5 µM; AID 602141; KKLEB CF airway cells viability, ATPlite luminescence, overnight; hits give low values; cells stimulated with P. aeruginosa culture filtrate; actives 0.36% (n = 360,000);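 active = corrected activity change at or below -50% at 5 µM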
The depositor's hits bear a star; · = no result shown; ! = a repeat was not active. An excerpt weighted towards active compounds, which were near 3.1% of everything screened.

SMILES	C8 TRAIL sens	CF NFkB block	PPC-1+TRAIL kill	HIF-2a block	Peg3 prom inh	KKLEB tox
Cc1cc(C)c(C)c(OC(=O)c2sc(Cl)nc2C)c1	23	8	9	8	90*	-39
CN(C)c1ccc2nc3ccc(=[N+](C)C)cc-3sc2c1	56*	79*	67*	-161	-110	-5
Cc1c(C(=O)Nc2nccs2)oc2ccc(Br)cc12	32	0	·	-220	-226	-10
COc1cc(C)c(COc2ncnc3ccccc23)cc1OC	-4	-3	·	6	17	5
CCOc1ccccc1OCCCC(=O)N(CC)CC(=O)Nc1c(F)cccc1F	9	-13	·	2	2	9
CCN1C(=O)[C@H]2[C@H]3CN=C(SCc4ccc(Cl)cc4)N3[C@@](Cc3ccccc3)(C(=O)OC)[C@H]2C1=O	5	-24	·	4	21	8
COc1ccc(C(=O)/C=C/c2ccccc2)c(OC)c1	26	15	16	-121	68*	-20
NC(=O)c1c(NC(=O)c2cccc(N3C(=O)CCC3=O)c2)sc2c1CCCCC2	83*	-6	·	-6	0	14
CCCCCOc1ccc(CN2CCOCC2)cc1Cl	18	-17	14	-185	-231	9
O=C(CCl)N1c2ccccc2OCC1c1ccccc1 (stereo not drawn)	-4	-8	0	2	47	-3
C=CC[n+]1c(-c2ccc(OC)cc2)csc1NNC(=O)Nc1ccccc1	-3	9	31	-80	1	2
Cc1cccc(-n2c(SCC(=O)N3CCCC3)nc3n[nH]c(C)c3c2=N)c1	20	15	13	0	33	-11
CN1CC(c2ccccn2)C2(SC(=S)N(Cc3ccccc3)C2=O)C12C(=O)Nc1ccccc12 (stereo not drawn)	2	-1	-2	14	0	-2
CC(=O)Nc1ccc(C=NN=C2c3ccccc3-c3ccccc32)cc1	14	-46	·	-91	74*	-1
Cc1ccccc1Nc1nc(N)nc(CCl)n1	91*	-3	14	-20	10	-2
CNc1cncc(-c2cnn(CC(C)C)c2)n1	5	-16	·	-116	-85	14
CCN(C(C)=O)c1cnc(C=NNC(N)=S)c2ccccc12	7	-27	·	20	54*	0
COc1cc(/C=N/N=C(N)N)ccc1OCc1ccccc1Cl	23	-11	43	-49	102*	-4
NC1=NC[C@H](Cc2ccccc2)N1CCCCC1CCCCC1	21	4	11	8	71*	8
O=C(/C=C/c1ccccc1)CCN1CCOCC1	13	7	·	-8	92*	-7
Nc1ccc(-c2nc3cc(N)ccc3o2)cc1	48	16	·	-155	-201	-4
Cc1ccc(N2CCN(C(=O)c3cc(-c4ccc(F)cc4)[nH]c3C)CC2C)cc1 (stereo not drawn)	9	-7	·	-6	20	5
Cc1ccc(/C(N)=N/OC(=O)c2ccc3ccccc3c2)cc1	90*	-10	·	-188	-240	1
O=C(N/N=C/c1cccc(F)c1)c1c(O)c2ccccc2[nH]c1=O	-2	65*	14	-16	22	-64*
O=C(Nc1ccc2[nH]ccc2c1)c1cccs1	63*	-7	42	-257	-262	1
SMILES	C8 TRAIL sens	CF NFkB block	PPC-1+TRAIL kill	HIF-2a block	Peg3 prom inh	KKLEB tox
OC(CNCC(c1ccc(Cl)cc1Cl)c1c[nH]c2ccccc12)c1ccccc1 (stereo not drawn)	25	19	3	17	110*	-17
CCCCCCSc1ccc(-c2nc3ccc(C)cn3c2NCc2ccccc2)cc1OC	28	20	·	-183	-123	-5
CC(C)CC(N)c1csc(Nc2ccc(C(F)(F)F)cn2)n1 (stereo not drawn)	35	17	·	-11	102*	-20
O=C(O)c1ccc2nc(CO)[nH]c2c1	-15	10	-7	18	-5	-7
Cc1cccn2c(=O)c(/C=C(\C#N)S(=O)(=O)c3ccccc3)c(Oc3ccc(Cl)cc3)nc12	2	8	10	11	29	-10
C=C1CCC2[C@](C)(CO[C@@H]3O[C@H](CO)[C@@H](O)[C@H](O)[C@H]3O)CCC[C@@]2(C)[C@@H]1CCC1=CCOC1=O (stereo partly drawn)	-4	-19	·	7	17	4
COc1ccc(-c2noc(CCC(=O)O)n2)cc1	0	14	14	24	8	14
CC(C)(C)Cc1c(-c2ccccc2)nc2ccc(Cl)cn12	5	7	·	-30	-3	-4
COc1ccc(NCc2nnc(SCC(=O)Nc3nc(-c4ccccc4)cs3)n2-c2ccccc2)cc1	-3	-6	2	11	83*	-12
CC(C)(C)c1ccc(C(=O)N2CCC(C(=O)NC3CCCCCC3)CC2)cc1	-8	-3	·	-55	-89	3
Cc1ccc2nc(-c3ccc4c(c3)NC(=O)CO4)cn2c1	33	-4	48	-332	-282	-18
COc1ccccc1-c1ccc2c(c1)C(C)(Cc1cc(Cl)ccc1C(F)(F)F)C(=O)N2 (stereo not drawn)	11	11	·	-9	78*	0
CN1CCN(c2ccc(-c3cc(NC=O)c4ncc(-c5ccc(F)c(Cl)c5)n4c3)cc2)CC1	26	-9	·	-143	96*	-12
COc1ccc(C(=O)NNC(=S)NC(=O)/C=C/c2cccs2)cc1	54*	-6	·	19	21	-8
O=C(O)c1cc(-c2ccccc2)n(-c2ccc(F)cc2)n1	5	-22	·	25	78*	1
CN1CCN(CC(=O)N2N=C(c3cccs3)CC2c2ccco2)CC1 (stereo not drawn)	2	5	-3	11	-1	6
Oc1ccc(C[C@@H]2CNCCN2CCC23CC4CC(CC(C4)C2)C3)cc1	-7	8	·	1	51*	-11
CC(=O)c1ccc2c(c1)N(CCCN1CCC(CCO)CC1)c1ccccc1S2	4	-3	·	-12	11	1
COc1cc(C(=O)Nc2nnc(C(C)(C)C)s2)c([N+](=O)[O-])cc1OC	9	2	9	10	62*	-5
CCc1ccc(/C=C2\SC(=S)N(CCC(=O)Nc3cc(C)on3)C2=O)cc1	-1	-5	-4	82*	-1	0
CCOC(=O)c1cnc2c(c(C)nn2-c2ccc(C)cc2)c1Cl	13	23	·	6	101*	-3
CC1(C)CCCN(C(=O)c2ccc3c(c2NCCO)C(=O)c2ccccc2C3=O)C1	11	-2	13	40*	23	-1
CCNC(=O)CN(c1ccc(Cl)cc1)S(=O)(=O)c1ccccc1	-5	0	-2	16	20	0
